# In the library only some 2.8% were active in any assay of this set; here they are far more common.
# S2 tox: reduces viability in counter-screen for ATXN expression inhibitors; S2 cells (HEK-293 line with an ATXN2-luciferase reporter) viability, CellTiter-Fluor protease fluorescence, 24 h; Potency, µM (doses to about 56.7 µM), hits mostly cytotoxic; hit rate 0.49% among 400,000; note: nearly all actives have a fitted effect of over 40% in size
# HTT cytoprotect: protects HTT-Q103 PC12 cells, measured by ATP; Potency, µM (titrated, usually from 56.4 µM), hits mostly activators; hit rate 0.14% among 230,000; AID 1471; PC12 HTT-Q103 induced, cytoprotection, ATP luminescence, 40 h; note: nearly all actives have a fitted effect of over 45% in size
#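 Compounds added alongside 100 nM tebufenozide, which induces toxic Q103 huntingtin exon 1-GFP in stable PC12 cells; surviving cells quantified by luminescent ATP measurement. Medium: phenol red-free DMEM, 5% equine and 5% calf serum.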
# HepG2 tox: counter-screen for TGF-b inhibitors: cytotoxicity in HepG2 cells; HepG2 CAGA-GFP viability, ATP luminescence, 18 h; Potency, µM (top dose mostly 46.1 µM), hits mostly cytotoxic; hit rate 0.76% among 410,000; AID 588856
#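 HepG2 CAGA-GFP cells (1000/well, DMEM with 1% FBS) received compound, then TGF-beta at 500 pg/mL final, and were incubated 18 hours at 37 degrees C. Viability was read by CellTiter-Glo luminescence. Media-only wells were set as complete cell-killing and DMSO as no toxicity.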
# HTT aggregate: inhibitors of mutant huntingtin aggregate formation in PC12 cells; PC12 HttQ103-GFP aggregates, Acumen cytometry, 40 h; AID 1688; Potency, µM (top dose mostly 46.1 µM), most hits filed as inhibitors; hit rate 1.1% among 220,000; note: nearly all actives have a fitted effect of over 60% in size
#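 Compounds (qHTS titration) were added to PC12 cells expressing an ecdysone-driven HTT exon 1 Q103–GFP fusion after induction with 100 nM tebufenozide. Aggregate formation was measured as GFP objects in cell lysates.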
# ATXN2 expr inh: inhibitors of ATXN2 expression | HEK-293 ATXN2-luciferase reporter, luminescence, 24 h | Potency, µM (highest dose often 57 µM), usual class: inhibitors | hit rate 0.72% among 360,000 | AID 1745845; note: nearly all actives have a fitted effect of over 55% in size
#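 ATXN2-luciferase reporter cells (luciferase flanked by upstream and downstream ATXN2 gene portions) were treated 24 h at 37 °C with compounds at up to 57 uM. SteadyGlo luminescence gave expression; GF-AFC fluorescence gave viability.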
# TGFb inhibitor: blocks TGF-b signaling | Potency, µM (highest dose often 46.1 µM), usual class: inhibitors | hit rate 1.2% among 410,000 | HepG2 CAGA-GFP TGF-b/SMAD3 reporter, GFP fluorescence, 18 h; TGF-beta stimulated, 500 pg/mL final; note: nearly all actives have a fitted effect of over 65% in size
#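 GFP signal (ex488/em500-530) from TGF-beta-stimulated HEPG2 CAGA-GFP cells, 500 pg/mL final, 18 h at 37 degrees C in DMEM plus 1% FBS, normalized to unstimulated and DMSO-stimulated controls.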
# Numbers stand for hits; 0 = inactive; ? = inconclusive; - = not tested or not shown; ! = repeats disagree; [ ] = another dose, or the depositor's remark. Calls come from the whole dose curve; as a rule, active = well fitted curve in the direction sought with a large enough effect; inconclusive = small, poorly fitted or top-dose-only effect, or another doubt; inactive = no such curve, though single readings can be large; an effect the other way counts as inactive or inconclusive.
SMILES,S2 tox,HTT cytoprotect,HepG2 tox,HTT aggregate,ATXN2 expr inh,TGFb inhibitor
CCOCCCN1C(=O)c2[nH]nc(-c3ccccc3O)c2C1c1ccc(CC)cc1 (stereo not drawn),?,-,18µM,-,0,?
Cc1cc(C)c(NS(=O)(=O)c2ccc(-c3cnc(C4CC4)o3)cc2)c(C)c1,?,-,0,-,0,1.4µM
CCOC(=O)N1CCN([N+]([O-])=NOc2cc(O/N=[N+](\[O-])N(CC)CC)c([N+](=O)[O-])cc2[N+](=O)[O-])CC1,-,-,0,-,-,0
Cc1ccsc1CN(C)c1ncnc2ccc(-c3ccoc3)cc12,0,-,0,-,0,11µM
O=C(Nc1ccc(N2CCOCC2)cc1)c1cn2ccccc2n1,0,0,0,0,11µM,0
COc1ccnc2c1CCCCC2S(=O)c1nc2ccccc2[nH]1 (stereo not drawn),0,-,-,-,0,-
COc1cc(OC)c2c(-c3ccccc3)cc(=O)oc2c1C(CCN1CCCC(C)C1)c1ccc(N(C)C)cc1 (stereo not drawn),20µM,0[10 µM],0,0[9.22 µM],?,?
N#CC(=C1C=CC(=NO)C(Cl)=C1)c1ccccc1,0,-,0,-,0,11.2µM
CCCN(CCC)S(=O)(=O)c1ccc(C(=O)Nc2nnc(CSC)o2)cc1,?,0,0,11µM,?,0
COc1cccc2c(NCc3ccccc3)nc(-n3c(N)nc4ccccc43)nc12,-,-,-,-,27µM,-
CCCCCCN1C[C@@H](n2cc(-c3ccc(F)cc3)nn2)[C@H](O)C[C@@H]1c1ccc(Cl)cc1,18µM,-,0,-,?,?
S=C(NCCCc1cnc[nH]1)NCCCN(Cc1ccc(Cl)cc1)c1ncc(Br)cn1,-,-,0,-,-,18µM
CCOC(=O)c1c(NC(=O)CN2CCN(S(=O)(=O)c3cc(Cl)ccc3Cl)CC2)sc(C(=O)N(C)C)c1C,?,-,0,-,0,10µM
C=CCn1c(SCC(=O)NCc2ccco2)nnc1-c1cccc(N(C)C)c1,-,-,0,-,-,?
COc1ccc(N(Cc2ccccc2)C(=O)c2nc(S(C)(=O)=O)ncc2Cl)cc1,-,-,0,-,-,2µM
CC(=O)/C=C/n1c(=S)oc2ccccc21,-,0[10 µM],16µM,7.1µM,?,6.3µM
Cn1nnnc1Sc1ncnc2scc(-c3ccc(-c4ccccc4)cc3)c12,?,-,0,-,?,?
COc1ccc(C(CCN2CCCC(C)C2)c2c(OC)cc(OC)c3c(-c4ccccc4)cc(=O)oc23)cc1 (stereo not drawn),-,0[10 µM],0,0[9.22 µM],?,?
COc1ccccc1C(=O)N1CCOc2ccc(C(C)(O)CCn3cccn3)cc2C1 (stereo not drawn),0,-,-,-,-,-
COc1ccc2ccc3c(c2c1)N=C[C@]1(O3)N(C)c2ccccc2C1(C)C,0,0,6.31µM,?,0,?
COc1cccc(/C=C/c2cnc3ccccc3n2)c1OC,-,-,0,-,-,0
Cc1cc(-c2ccc(S(=O)(=O)Nc3ccccc3C)cc2)on1,-,-,0,-,-,?
CC1CCCC=CC2CC(OC(=O)CN(C)C)CC2C(O)C=CC(=O)O1 (stereo not drawn),?,-,0,-,?,?
Cc1cccc(C(=O)Nc2ccc(C(=O)/C=C/c3ccncc3)cc2)c1,0,-,0,-,0,11µM
COC(=O)[C@@H]1CCCN1Cc1ccc2c(c1)CN(Cc1ccc3c(c1)CCCN3C)CCO2,0,-,-,-,-,-
SMILES,S2 tox,HTT cytoprotect,HepG2 tox,HTT aggregate,ATXN2 expr inh,TGFb inhibitor
COc1ccc(OC)c(Nc2c3c(nc4ccccc24)CCC3)c1,?,-,0,-,0,11µM!
COc1ccc(-c2csc(N(CCCN(C)C)C(=O)c3cccs3)n2)cc1,?,0,10µM,0,0,0
COc1ccc(Cl)cc1S(=O)(=O)N1CCN(C(=O)c2cc(-c3ccc(Br)cc3)n[nH]2)CC1,-,-,0,-,-,8.9µM
COc1ccc2c(c1)O[C@@H](c1cccc(C(F)(F)F)c1)[C@H](OC(=O)NS(=O)(=O)c1ccc(C)cc1)C2=O,-,0,-,-,-,-
CC1(Cc2ccc3c(c2)OCO3)C(=O)Nc2ccc(-c3cccc(C(F)(F)F)c3)cc21 (stereo not drawn),?,-,18µM,-,?,?
CCCCCCCCCCCCCCCC(=O)OC[C@@H](NC(=O)C(Cl)Cl)[C@H](O)c1ccc([N+](=O)[O-])cc1,0,-,-,-,0,-
CC(C)C(C(=O)Nc1nccs1)c1ccccc1 (stereo not drawn),0,0,0,0,0,0
